Drawing on PubChem BioAssay (NCATS), this text covers Potency for 39 compounds.

Records with an inconclusive call do not appear. A call without a number means that no potency is given here. The source made the active and inactive calls. Calls come from the whole dose curve; as a rule, active = well fitted inhibition curve with a large enough effect; inconclusive = small, poorly fitted or top-dose-only effect, or effect the other way; inactive = flat fitted curve, though single readings scatter.
Potency is the fitted concentration of half-maximal effect.

ATP-dependent 6-phosphofructokinase (Trypanosoma brucei brucei), sequence (O15648 whole entry, looked up): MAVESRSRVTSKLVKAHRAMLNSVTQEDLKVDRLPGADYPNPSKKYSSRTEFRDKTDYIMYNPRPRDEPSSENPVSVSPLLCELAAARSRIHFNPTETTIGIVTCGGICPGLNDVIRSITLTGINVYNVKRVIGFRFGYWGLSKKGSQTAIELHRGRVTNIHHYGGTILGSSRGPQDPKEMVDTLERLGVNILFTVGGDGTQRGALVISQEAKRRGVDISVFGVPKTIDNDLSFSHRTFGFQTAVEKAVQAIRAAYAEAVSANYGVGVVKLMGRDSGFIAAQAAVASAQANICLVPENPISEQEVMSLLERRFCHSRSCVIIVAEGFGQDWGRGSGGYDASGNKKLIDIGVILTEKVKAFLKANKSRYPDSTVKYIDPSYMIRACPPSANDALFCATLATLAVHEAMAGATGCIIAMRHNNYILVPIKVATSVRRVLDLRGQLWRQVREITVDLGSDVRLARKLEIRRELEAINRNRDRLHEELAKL

This assay has as its target ATP-dependent 6-phosphofructokinase (Trypanosoma brucei brucei) (UniProt O15648). In words: qHTS Assay to Find Inhibitors of T. brucei phosphofructokinase: hit validation (AID 492961). The following applies: T. brucei PFK, ADP-Glo luminescence; series mostly up to 51.4 µM. The essentials: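 Measures ADP output of PFK (1.25 nM) at 0.1 mM ATP, 0.5 mM F6P, pH 8.0 TEA buffer with 5 mM MgCl2. No-enzyme wells define full inhibition; uninhibited enzyme wells define zero.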
For `O=C(CS(=O)C(c1ccccc1)c1ccccc1)NO` (centres undefined), the Potency entry is “inactive”.
As for `O=c1[nH]cc(N(CCCl)CCCl)c(=O)[nH]1`, the Potency result was “inactive”.
For `C[C@]12CCC(=O)C[C@@H]1CC[C@@H]1[C@@H]2CC[C@]2(C)[C@@H](O)CC[C@@H]12`, the Potency result was “inactive”.
With `FC(F)OC(F)(F)C(F)Cl` (centres undefined), the Potency entry was “inactive”.
As for `[Cl-].[Cl-].[Hg+2]`, the Potency is 8.91 µM (active).
For `S=C(S)N1CCNCC1` the value was “inactive”; for `CC(Cc1ccccc1)NC=O` (centres undefined), “inactive”; for `CNC(=O)Oc1ccccc1C(=O)Nc1ccccc1`, “inactive”.
With `F/C(COc1ccc2c(c1)[nH]c1ccccc12)=C1/CN2CCC1CC2` the entry was “inactive”; with `C[C@H]1CC[C@@H]2[C@@H](C)[C@H]3[C@H](C[C@H]4[C@@H]5CC=C6CC(O[C@@H]7O[C@H](CO)[C@H](O)[C@H](O[C@@H]8O[C@H](CO)[C@@H](O)[C@H](O)[C@H]8O)[C@H]7O[C@H]7O[C@@H](C)[C@H](O)[C@@H](O)[C@H]7O)CC[C@]6(C)[C@H]5CC[C@]34C)N2C1` (some centres undefined), “inactive”; with `CNC(C)C(O)c1ccc(O)cc1` (centres undefined), “inactive”.
Consider `CCC1(C)CC(=O)NC(=O)C1`, for which the Potency entry is “inactive”.
On to `CCOC(=O)c1ccccc1C(=O)OCC`, for which the Potency result was “inactive”.
On to `O=[N+]([O-])C(Br)(CO)CO`, for which the Potency was 8.91 µM (active).
With `O=C1CCO1` the entry was “inactive”; with `CCC1(c2ccccc2)C(=O)NC(=O)NC1=O`, “inactive”; with `O=C(NCNC(=O)NC1C(=O)NC(=O)N1CO)NC1C(=O)NC(=O)N1CO` (centres undefined), “inactive”.
Consider `CCNC(C)Cc1cccc(C(F)(F)F)c1` (centres undefined), for which the Potency entry is “inactive”.
For the compound `NCC(O)c1cccc(O)c1` (centres undefined), the Potency entry is “inactive”.
For `c1ccc(C2(N3CCCC3)CCCCC2)cc1`, the Potency entry was “inactive”.
For `COC([CH2][Hg])CNC(=O)c1ccccc1OCC(=O)O` (centres undefined) the value was 7.08 µM (active); for `ClCC1CO1` (centres undefined), “inactive”; for `CCON=O`, “inactive”.
Take `C[CH2][Hg][S]c1ccccc1C(=O)O`: the Potency was 14.1 µM (active).
For `O=C(NC(=O)c1c(F)cccc1F)Nc1ccc(Cl)c(Oc2ncc(C(F)(F)F)cc2Cl)c1` the value was “inactive”; for `CCCCCl`, “inactive”.
In the case of `O=C/C=C/c1ccccc1`, the Potency result was “inactive”.
For `Clc1ccc(C2(Cn3cncn3)OCCO2)c(Cl)c1` the value was “inactive”; for `ClC(Cl)(Cl)Cl`, “inactive”; for `COc1ccc2c3c1O[C@H]1C(=O)CC[C@H]4[C@@H](C2)N(C)CC[C@]314`, “inactive”.
As for `CCC1(CC)C(=O)NC(=O)N(C)C1=O`, the Potency result was “inactive”.
Consider `c1csc(C2(N3CCCCC3)CCCCC2)c1`, for which the Potency result is “inactive”.
Consider `CC(N)Cc1ccc(O)cc1` (centres undefined), for which the Potency result is “inactive”.
As for `O=S(=O)(O)c1cc(O)ccc1O`, the Potency result was “inactive”.
With `C[C@@H](Cc1ccccc1)NCCC(c1ccccc1)c1ccccc1`, the Potency entry was “inactive”.
For `O=C1CN(O)C(c2ccccc2)=c2cc(Cl)ccc2=N1` the value was “inactive”.
For `CCC1C(C)=NN=C(c2ccc(OC)c(OC)c2)c2cc(OC)c(OC)cc21` (centres undefined) the value was “inactive”; for `C[C@H]1CCC[C@H](O)CCCCCc2cc(O)cc(O)c2C(=O)O1`, “inactive”.
Regarding `C=CCC1(C(C)CCC)C(=O)N=C(S)NC1=O` (centres undefined), the Potency result is “inactive”.
